A selection: hits, their analogues and other compounds. The true share with any hit is near 4.7%.
rCAG binder: molecules binding r(CAG) RNA repeats | r(CAG) RNA repeat, TO-PRO-1 dye displacement fluorescence | inhibition, % at 3 µM | actives 1.3% (n = 370,000);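 active = inhibition above the plate cutoff, the mean of all test compounds on that plate plus 3 SD, cut at about 35% in these data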;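 note: 0% = DMSO alone and 100% = 100 µM mitoxantrone as full dye displacement; higher means more dye released from RNA so lower well fluorescence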
MPTP inh: permeability transition pore inhibition; isolated mouse mitochondria, Ca2+ swelling absorbance, 30 min; inhibition, % at 10 µM; actives 1.4% (n = 360,000); AID 602449;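 active = inhibition of 50% or more, scaled per plate between neutral and stimulator controls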;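 note: 0% = DMSO wells given calcium and 100% = 1 mM EGTA wells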
ADAM17 inh: inhibits human ADAM17; P78536; recombinant ADAM17, EDANS/DABCYL FRET peptide cleavage; inhibition, % at 6.95 µM; actives 0.83% (n = 370,000);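 active = inhibition above the mean of compounds lying between control limits plus 3 SD, set per campaign, cut at about 8.5% in these data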;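 note: 0% = DMSO-only wells as the low control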
ADAM10 inh: ADAM10 inhibition, QFRET primary screen | actives 0.62% (n = 370,000) | recombinant ADAM10, EDANS/DABCYL FRET peptide cleavage, 3 h | O14672 | inhibition, % at 7 µM | AID 720582;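 active = inhibition above a per-campaign cutoff equal to the mean of compounds falling between control-based bounds plus 3 SD, cut at about 20% in these data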;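 note: 0% = DMSO wells while the 100% control is not disclosed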
Target sequence (O14672 214-748 limits assumed): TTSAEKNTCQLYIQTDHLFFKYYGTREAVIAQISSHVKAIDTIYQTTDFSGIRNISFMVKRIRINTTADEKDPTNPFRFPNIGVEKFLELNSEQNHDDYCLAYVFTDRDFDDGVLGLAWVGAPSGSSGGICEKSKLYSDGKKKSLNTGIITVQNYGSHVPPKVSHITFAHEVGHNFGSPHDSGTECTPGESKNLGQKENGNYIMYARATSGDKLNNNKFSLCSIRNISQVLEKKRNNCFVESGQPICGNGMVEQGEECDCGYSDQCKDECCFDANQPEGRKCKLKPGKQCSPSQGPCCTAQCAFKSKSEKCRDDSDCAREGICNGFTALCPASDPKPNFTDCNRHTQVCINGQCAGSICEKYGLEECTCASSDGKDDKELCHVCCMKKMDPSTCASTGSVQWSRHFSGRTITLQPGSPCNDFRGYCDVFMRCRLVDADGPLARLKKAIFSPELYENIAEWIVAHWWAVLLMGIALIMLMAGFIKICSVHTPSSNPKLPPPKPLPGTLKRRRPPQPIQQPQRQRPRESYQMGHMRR
proKLK7 act: activators of human kallikrein-7 zymogen; actives 0.9% (n = 370,000); activation, % at 7 µM; purified proKLK7, EDANS-DABCYL substrate fluorescence; 100% is mature enzyme control, 0% vehicle; AID 652039;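 active = activation above the mean of all tested compounds plus 3 SD, computed per campaign excluding outliers beyond control limits, cut at about 13% in these data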
DSG3 Ab inh: blocks pemphigus antibody binding to human desmoglein-3; AID 588358; actives 0.48% (n = 310,000); binding (percent of control), % at 10 µM; DSG3-coupled beads, scFv-anti-DSG3-GFP binding, flow cytometry; hits give low values;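 active = binding more than 3 SD below its plate's average and above zero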;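 note: hits lower antibody fragment binding to DSG3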
* = called active by the depositor; i = inactive; ? = inconclusive; . = no result given.

SMILES	rCAG binder	MPTP inh	ADAM17 inh	ADAM10 inh	proKLK7 act	DSG3 Ab inh
CN(c1ccc(C(=O)NC2CC3CCC2C3)cc1)S(C)(=O)=O (stereo not drawn)	0.6	0.9	-2.6	1.9	0.4	6.6*
CC(C)CC(=O)N1CCN(c2ccc([N+](=O)[O-])c(NCc3ccccc3)c2)CC1	6.7	17.7	12.7*	18.3	0.6	101.4
CC(=O)Nc1ccc(S(=O)(=O)Nc2nc3ccccc3nc2Sc2nncn2C)cc1	-9.4	-2.5	-23.1	-56.3	1.3	103.6
CC1=NN(c2nc(-c3ccccc3)cs2)C(=O)C1	68.2*	-5.2	7.5	14.2	0.1	99.0
CCOC(=O)c1nn(-c2ccccc2)c(=O)c2c(NC(C)=O)scc12	-2.4	1.1	-2.0	-16.0	-0.1	61.9*
COc1ccc([C@@H]2CC=C(C(=O)O)[C@H](c3ccccc3)N2S(=O)(=O)c2ccccc2C)cc1	35.8*	-1.8	-2.5	-1.8	-0.1	115.0
CCNC(=O)N1CCN(c2ccc(N3CCN(C(=O)NCC)[C@H](C)C3)c(C)c2)[C@@H](C)C1	1.3	.	-2.9	-6.5	0.8	.
Cc1cc(-c2ccc(C(C)C)c(S(=O)(=O)Nc3ccccn3)c2)on1	8.2	-2.1	-25.1	-75.1	2.9	102.2
O=C(Cc1nc(-c2ccc([N+](=O)[O-])cc2)cs1)Nc1ccccc1	11.2	-0.9	1.2	3.0	-0.4	106.5
CCc1nc2ccc(C(=O)Nc3ccc(OC)c(OC)c3)cn2c1N(C)C(=O)Cc1ccccc1	-0.9	-1.2	-6.9	-14.6	-0.1	.
O=C(O)c1ccc(NC(=S)NC(=O)c2ccc(-c3ccccc3)cc2)cc1	6.2	0.3	-0.1	-2.2	0.1	30.7*
CN(C)c1ccc(NC(=O)c2ccc(N3CCOCC3)nc2)cc1	-3.8	0.4	-0.3	3.4	0.3	103.5
CCN(CC)S(=O)(=O)c1ccc(O)c(C(=O)OCC(=O)Nc2cc(C)c(C)cc2[N+](=O)[O-])c1	18.8	-4.1	1.2	1.6	1.4	116.1
COc1ccc(OC)c(/C=C2\SC(N3CCCCC3)=NC2=O)c1	-2.5	-0.2	-1.5	-1.1	2.6	95.5
COc1ccc(/C=C/C(=O)NC(=S)Nc2cc([N+](=O)[O-])ccc2O)cc1OC	52.1*	2.3	-1.9	4.3	0.1	85.3*
O=C(O)c1ccc(-c2nn3c(=O)cc(N4CCNCC4)nc3s2)cc1	2.8	1.2	-21.5	-71.9	3.1	.
Cc1ccc2nc(NC(=O)C3CCN(c4ncnc5sc(C)c(C)c45)CC3)sc2c1	.	-0.6	.	.	.	86.2*
C[C@H](O)[C@@H]1CN2CCc3c([nH]c4c(-c5ccccc5)cccc34)[C@@H]2C[C@@H]1N(C)C(=O)NC1CCCCC1	4.8	.	-9.5	-44.2	1.4	.
OC(CNC1CCCc2ccccc21)COc1ccc2ccccc2c1 (stereo not drawn)	6.5	1.5	0.1	1.1	0.0	93.5
CC1(C)CC[C@]2(C(=O)n3ccnc3)CC[C@]3(C)[C@H](C(=O)C=C4[C@@]5(C)C=C(C#N)C(=O)C(C)(C)[C@@H]5CC[C@]43C)[C@@H]2C1	52.8*	-2.9	-2.5	4.4	-0.1	.
CC(=O)Nc1ccc(Oc2nc(C(F)(F)F)nc3ccccc23)cc1	-1.4	-0.2	5.4	8.0	-0.1	129.2
Cc1ccc2[nH]c3ccccc3c(=O)c2c1	-1.8	-0.8	i	i	19.1*	92.2
CCCc1nnc(NC(=O)CCC(=O)NC2CCCc3ccccc32)s1 (stereo not drawn)	-0.7	3.1	-1.9	-3.7	0.0	39.0*
O=C(c1ccc(-c2ccccc2)cc1)N1CCN(c2nc3ccccc3o2)CC1	2.3	3.7	-0.1	-0.2	0.1	68.8*
CCOC(=O)c1ccc(CNC(=O)C2CCC(=O)N(CCc3ccccc3)C2)o1 (stereo not drawn)	-5.2	0.9	0.9	-6.9	0.7	.
SMILES	rCAG binder	MPTP inh	ADAM17 inh	ADAM10 inh	proKLK7 act	DSG3 Ab inh
Cc1ccc(C2=CC(=O)CC(C)(C)C2=O)cc1	1.1	.	-2.0	3.3	0.3	.
CCCCS(=O)CC(CS(=O)CCCC)OC(=O)c1ccccc1 (stereo not drawn)	-3.3	-0.1	-4.7	-4.8	-0.6	.
Nc1ccc(C(=O)N/N=C\C=C\c2ccc([N+](=O)[O-])cc2)cc1	-0.6	0.0	6.5	3.1	0.5	44.4*
CSCCC(NC(=O)COc1ccccc1)C(=O)N(C)Cc1c(F)cccc1Cl (stereo not drawn)	-1.4	0.1	-1.9	1.2	0.2	104.0
CN(C)c1ccc(C#Cc2ccc3cc(CCCO)oc(=O)c3c2)cc1	6.8	1.9	-7.7	-40.0	0.1	84.2*
COC(=O)C1=C(C)N(Cc2cccc(C(F)(F)F)c2)C(=NCc2ccc3c(c2)OCO3)NC1CCc1ccccc1 (stereo not drawn)	8.8	.	-2.4	-14.4	0.2	.
NS(=O)(=O)c1ccc(NC(=O)COc2ccc(C(=O)c3ccc(F)cc3)cc2)cc1	22.9	33.1	-1.8	2.5	-0.5	54.0*
O=C(O)c1cc(-c2ccc3c(c2)OCO3)nc2ccc(Br)cc12	17.7	-0.9	-3.5	-9.6	0.2	33.1*
OCCNc1nc(-c2ccccc2)c2cc(Cl)ccc2n1	-4.9	-0.9	-159.3	-439.6	2.2	100.5
CC(=O)C1=C(C)NC2=C(C(=O)c3ccccc32)C1c1ccccc1 (stereo not drawn)	2.9	1.8	1.0	3.5	-0.3	107.8
O=c1c2ccccc2sn1-c1cccc(Cl)c1	3.1	25.2	-1.3	2.7	0.4	40.5*
O=C(Cc1csc(NC(=O)Nc2cccc(Cl)c2)n1)NCc1cccnc1	33.3	-2.5	3.8	-0.8	0.4	102.5
C[C@H](NC(=O)C[C@@H]1CC[C@H]2[C@@H](COC[C@H](O)CN2Cc2ccc(C(F)(F)F)cc2)O1)c1ccccc1	0.6	3.4	3.5	2.2	-0.5	.
O=C(Cn1nnc(-c2ccccc2)n1)N/N=C/c1cc([N+](=O)[O-])c(Cl)cc1Cl	1.3	18.6	-1.8	-5.3	0.2	73.7*
COCC(=O)N(C)c1nnc(-c2cnccn2)s1	-3.8	-1.0	-11.1	-30.4	31.7*	94.5
CC(C)(C)c1ccc(C2C(C#N)=C(N)Oc3n[nH]c(-c4cccnc4)c32)cc1 (stereo not drawn)	3.1	5.5	-1.3	-0.8	-0.4	14.8*
O=C(Cn1sc2ccccc2c1=O)Nc1ccc(Cl)cc1	5.0	37.4	-4.1	-7.8	0.3	71.7*
COC(=O)c1ccc(C(=O)OC)c(NC(=O)CSCC(=O)O)c1	0.0	-0.6	-14.7	-44.6	-0.3	116.9
Cc1nc2c(-c3ccccc3)c[nH]n2c(=O)c1Cc1ccccc1	4.0	-0.2	-6.0	-18.7	-2.4	64.1*
Oc1ccc(N=Nc2ccccc2-c2nn[nH]n2)c(O)c1	79.0*	-0.8	2.0	13.5	-0.2	?
CCc1ccc(S(=O)(=O)NC2CCCCNC2=O)cc1 (stereo not drawn)	19.4	1.4	-3.9	-1.2	-0.2	76.3*
CCCCS(=O)CC(CS(=O)CCCC)OC(=O)c1ccc(C)cc1 (stereo not drawn)	-10.6	-0.4	-4.1	-1.3	0.3	45.4*
